# According to PubChem BioAssay (EPA / NIEHS):
# Activity calls are given as the source filed them. The calls were made as follows: active = hit-call score of the fitted dose curve at least 0.9, where 1 is the maximum; inactive = score below 0.9.
# Target: Cellular tumor antigen p53 (Homo sapiens) (UniProt P04637)
# Test: ATG_p53_CIS: Attagene CIS-FACTORIAL HepG2 Assay for human p53 Transcription Factor (AID 2282994)
# Details: HepG2 p53 cis-element reporter, Attagene mRNA; actives raise or lower the signal
# Method: ATG_CIS is a cell-based, multiplexed-readout assay that uses HepG2, a human liver cell line, with measurements taken at 24 hours after chemical dosing in a 24-well plate.ATG_p53_CIS is one of 52 assay component(s) measured or calculated from the ATG_CIS assay. It is designed to make measurements of mRNA induction, a form of inducible reporter, as detected with fluorescence intensity signals by Reverse transcription polymerase chain reaction (RT-PCR) and Capillary electrophoresis technology.Data from the assay component ATG_p53_CIS was analyzed into 1 assay endpoint. This assay endpoint, ATG_p53_CIS, was analyzed with bidirectional fitting relative to DMSO as the negative control and baseline of activity. Using a type of inducible reporter, measures of mRNA for gain or loss-of-signal activity can be used to understand the reporter gene at the transcription factor-level as they relate to the gene TP53. Furthermore, this assay endpoint can be referred to as a primary readout, because this assay has produced multiple assay endpoints where this one serves a reporter gene function. To generalize the intended target to other relatable targets, this assay endpoint is annotated to the dna binding intended target family, where the subfamily is tumor suppressor.
# Human liver HepG2 cells are transiently transfected with multiple reporter transcription units (MRTUs) in 6-well plates using FuGene 6 reagent (Roche; 3 ml FuGene/1 mg DNA). The MRTU constructs are regulated by a cis-regulating element (promoter). […] A major difference between the CIS and TRANS system is that in CIS activities of endogenous TFs are measured, whereas the TRANS assay evaluates changes in activities of exogenous, chimeric NR-Gal4 proteins. […] At the end of 24 hour incubation, total RNA was isolated using TriZol reagent (Invitrogen). The isolated RNA is then reverse-transcribed using oligo(dT) primer and Mo-MLV reverse transcriptase (Invitrogen) with DNAse I (Ambion) treatment for 30 min. The one-tenth of the produced cDNA was amplified by PCR using Taq DNA polymerase (Invitrogen) and two reporter sequence-specific primers. The PCR products were fluorescently labeled by primer extension with 6-arboxyfluorescein (6-FAM) 5'-labeled reporter sequence-specific primer (2 min at 95 C, 20 s at 68 C and 10 min at 72 C) and these products were digested with 5U of HpaI (New England Biolabs) for 2h at 37 C. The fragments were purified using Qiaquick PCR columns (Qiagen), analyzed on an ABI 3130xL genetic analyzer (Applied Biosystems) with peak positions identified by using a set of X-rhodamine (ROX)-labeled MapMarker1000 molecular weight standards (BioVentures). The raw capillary electrophoresis data was processed using Attagraph software (Attagene).
# Chain of Cellular tumor antigen p53 (Homo sapiens) (P04637 whole entry, looked up): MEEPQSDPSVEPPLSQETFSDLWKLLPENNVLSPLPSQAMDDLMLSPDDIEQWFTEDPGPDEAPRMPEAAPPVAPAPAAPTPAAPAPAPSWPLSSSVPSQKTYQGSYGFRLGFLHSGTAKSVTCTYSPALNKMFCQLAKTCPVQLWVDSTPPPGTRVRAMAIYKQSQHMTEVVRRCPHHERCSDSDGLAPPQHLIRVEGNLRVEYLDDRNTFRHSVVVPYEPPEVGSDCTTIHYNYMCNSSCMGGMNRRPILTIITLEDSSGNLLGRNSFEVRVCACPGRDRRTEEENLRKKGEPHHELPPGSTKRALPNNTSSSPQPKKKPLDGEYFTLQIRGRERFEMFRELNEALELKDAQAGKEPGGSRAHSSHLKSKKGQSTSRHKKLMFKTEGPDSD
Compound,outcome,AC50
CC(C)N(C(=O)SCC(Cl)=C(Cl)Cl)C(C)C,inactive,–
FC(F)C(F)(F)OCC(Cn1cncn1)c1ccc(Cl)cc1Cl (stereo not given),inactive,–
COP(=O)(NC(C)=O)SC (stereo not given),inactive,–
CCOP(=S)(Oc1cnc(C(C)(C)C)nc1)OC(C)C (stereo not given),inactive,–
Cc1nn(-c2cc(NS(C)(=O)=O)c(Cl)cc2Cl)c(=O)n1C(F)F,inactive,–
CC(C1CC1)C(O)(Cn1cncn1)c1ccc(Cl)cc1 (stereo not given),inactive,–
COP(=O)(OC)C(O)C(Cl)(Cl)Cl (stereo not given),–,9.92 µM (active)
CSC1=N[C@@](C)(c2ccccc2)C(=O)N1Nc1ccccc1,inactive,–
CCOP(=S)(OCC)OC(Cl)C(Cl)(Cl)Cl (stereo not given),inactive,–
CNC(=O)Oc1cccc2c1OC(C)(C)O2,–,6.08 µM (active)
CCOC(=O)CC(SP(=O)(OC)OC)C(=O)OCC (stereo not given),inactive,–
CCOP(=S)(OCC)SCCSCC,inactive,–
Cc1cc(C2CC2)nc(Nc2ccccc2)n1,inactive,–
CCOP(=S)(OCC)Oc1ccc2c(C)c(Cl)c(=O)oc2c1,inactive,–
N#CSCSC#N,inactive,–
CNc1cnn(-c2cccc(C(F)(F)F)c2)c(=O)c1Cl,inactive,–
CN(C)C(=O)Nc1cccc(C(F)(F)F)c1,inactive,–
CCCCOC(=O)c1ccccc1C(=O)O,inactive,–
Nc1nc(N)nc(NC2CC2)n1,inactive,–
CCC(=NOC/C=C/Cl)C1=C(O)CC(C2CCOCC2)CC1=O (stereo not given),inactive,–

Compound,outcome,AC50
COc1ccc(C(=CC(=O)N2CCOCC2)c2ccc(Cl)cc2)cc1OC,inactive,–
CNC(=O)ON=C(SC)C(=O)N(C)C,inactive,–
CC(C)[C@H](C(=O)O[C@H](C#N)c1cccc(Oc2ccccc2)c1)c1ccc(Cl)cc1,inactive,–
CCCCSP(=O)(SCCCC)SCCCC,inactive,–
CON=C(C(=O)OC)c1ccccc1CON=C(C)c1cccc(C(F)(F)F)c1,inactive,–
CC1=NNC(=O)N(/N=C/c2cccnc2)C1,inactive,–
S=C1NCCN1,inactive,–
CC1(C(=O)Nc2ccc(O)c(Cl)c2Cl)CCCCC1,inactive,–
CN1COCN(Cc2cnc(Cl)s2)C1=N[N+](=O)[O-],inactive,–
C#CC(C)(C)NC(=O)c1cc(Cl)cc(Cl)c1,inactive,–
C[Si](Cn1cncn1)(c1ccc(F)cc1)c1ccc(F)cc1,inactive,–
CCOC(=O)COc1cc(-c2nn(C)c(OC(F)F)c2Cl)c(F)cc1Cl,inactive,–
CCOP(=O)(NC(C)C)Oc1ccc(SC)c(C)c1 (stereo not given),inactive,–
CC[C@H](C)[C@H]1O[C@]2(C=C[C@@H]1C)C[C@@H]1C[C@@H](C/C=C(\C)[C@@H](O[C@H]3C[C@H](OC)[C@@H](O[C@H]4C[C@H](OC)[C@@H](NC)[C@H](C)O4)[C@H](C)O3)[C@@H](C)/C=C/C=C3\CO[C@@H]4[C@H](O)C(C)=C[C@@H](C(=O)O1)[C@]34O)O2,inactive,–
CCNc1nc(Cl)nc(NC(C)(C)C#N)n1,inactive,–
CCC(CC)Nc1c([N+](=O)[O-])cc(C)c(C)c1[N+](=O)[O-],–,72.9 µM (active)
C#CCC1=C(C)C(OC(=O)C2C(C=C(C)C)C2(C)C)CC1=O (stereo not given),–,80.1 µM (active)
COc1cccc(C(=O)NN(C(=O)c2cc(C)cc(C)c2)C(C)(C)C)c1C,inactive,–
CC(COc1ccc(Oc2ccccc2)cc1)Oc1ccccn1 (stereo not given),inactive,–
O=c1ccc(=O)[nH][nH]1,inactive,–
